RBX1-CUL1 inh = inhibitors of human ROC1-CUL1 ubiquitin ligase activity | E3 ubiquitin-protein ligase RBX1 (Homo sapiens) + Cullin-1 (Homo sapiens), P62877+Q13616 | in vitro K48 di-Ub FRET, acceptor:donor ratio, 45 min | inhibition, % at 10 µM | actives 0.6% (n = 140,000) | AID 1347404, 2020; in the data active = inhibition above about 25%
Target sequence (P62877 whole entry, looked up): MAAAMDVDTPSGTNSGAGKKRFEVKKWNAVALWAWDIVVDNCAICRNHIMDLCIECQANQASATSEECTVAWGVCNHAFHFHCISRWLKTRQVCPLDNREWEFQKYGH
Target sequence (Q13616 whole entry, looked up): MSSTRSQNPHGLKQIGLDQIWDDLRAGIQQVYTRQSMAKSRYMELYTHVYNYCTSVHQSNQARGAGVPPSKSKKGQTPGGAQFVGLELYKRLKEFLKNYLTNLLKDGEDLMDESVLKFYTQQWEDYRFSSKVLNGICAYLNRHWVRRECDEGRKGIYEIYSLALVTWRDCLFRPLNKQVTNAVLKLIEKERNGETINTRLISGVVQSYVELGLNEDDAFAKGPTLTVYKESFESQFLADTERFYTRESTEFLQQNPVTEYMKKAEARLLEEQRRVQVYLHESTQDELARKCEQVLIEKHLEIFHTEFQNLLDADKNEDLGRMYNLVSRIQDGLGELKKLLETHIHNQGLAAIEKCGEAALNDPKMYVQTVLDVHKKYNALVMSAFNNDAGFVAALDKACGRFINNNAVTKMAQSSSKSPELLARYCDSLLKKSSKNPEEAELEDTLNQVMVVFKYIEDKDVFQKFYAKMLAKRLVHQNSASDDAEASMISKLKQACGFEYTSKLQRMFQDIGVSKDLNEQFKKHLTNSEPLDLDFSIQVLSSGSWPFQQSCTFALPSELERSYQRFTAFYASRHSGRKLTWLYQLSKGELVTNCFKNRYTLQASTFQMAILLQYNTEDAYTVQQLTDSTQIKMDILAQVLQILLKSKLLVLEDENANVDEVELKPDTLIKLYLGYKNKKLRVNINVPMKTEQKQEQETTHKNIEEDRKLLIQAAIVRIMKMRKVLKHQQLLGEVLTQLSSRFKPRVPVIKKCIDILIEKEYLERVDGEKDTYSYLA
* hit, by the source's call. The full list was thinned out, with hits kept by preference.

Results for Cc1oc2c(O)c(O)ccc2c(=O)c1Oc1ccc(F)cc1 ?
RBX1-CUL1 inh: 56*

What do the screens show for `O=C1C(=Cc2ccc(-c3cc(Cl)ccc3Cl)o2)C(=O)N(c2ccccc2)C(=S)N1c1ccccc1`?
RBX1-CUL1 inh: -11

What do the screens show for `CN(Cc1cccc2ccccc12)C(=O)Cn1nnnc1CN1CCCC1`?
RBX1-CUL1 inh: -8

How did Cc1ccc(NC(=O)CSc2nnc(CNc3cccc(Cl)c3)o2)c(Br)c1 do in these assays?
RBX1-CUL1 inh: -12

How did CC1=NN(c2nc(-c3ccc(Br)cc3)cs2)C(=O)C1N=Nc1nccs1 (stereo not given) do in these assays?
RBX1-CUL1 inh: 78*

Results for CCOc1ccc(S(=O)(=O)Nc2cc(SCC(=O)O)c(O)c3ccccc23)cc1 ?
RBX1-CUL1 inh: 43*

How did Cc1sc(-c2c(C#N)c(N)nc3c2CCCCCC3)cc1CSc1ccc(Cl)cc1 do in these assays?
RBX1-CUL1 inh: -1

What do the screens show for `O=C1NN(c2ccc(Br)cc2)C(=O)/C1=C\c1ccc(F)cc1`?
RBX1-CUL1 inh: 86*

How did Nc1ccccc1C#Cc1ccccc1 do in these assays?
RBX1-CUL1 inh: 0

What do the screens show for `COc1cc(/C=C2\C(=O)N(c3ccc(C)cc3)N=C2C)ccc1OCC(=O)Nc1ccc(C(=O)O)cc1`?
RBX1-CUL1 inh: -2

How did CC(C)CN=C1CCCc2ccccc2N1 do in these assays?
RBX1-CUL1 inh: -7

How did COC(=O)C(NC(=O)c1ccc(Cl)cc1)(Nc1cc(C)cc(C)n1)C(F)(F)F (stereo not given) do in these assays?
RBX1-CUL1 inh: -6

How did CC1=Nc2nc(NCc3cccc(Cl)c3)nn2C(=O)C1Cc1ccccc1 (stereo not given) do in these assays?
RBX1-CUL1 inh: -10

What do the screens show for `O=C1NC(=S)N(c2ccccc2)C(=O)/C1=C/c1cccn1-c1ccc(Br)cc1`?
RBX1-CUL1 inh: 5

How did CCN(CC)c1ccc(/C=C2\C(=O)NC(=S)N(c3ccc(Br)cc3)C2=O)cc1 do in these assays?
RBX1-CUL1 inh: 28*

What do the screens show for `C(=Nc1ccc2c(c1)oc1ccccc12)c1ccc(Sc2nnnn2-c2ccccc2)o1`?
RBX1-CUL1 inh: -8

What do the screens show for `Cc1ccc(-c2nn3c(-c4ccc(C)cc4)nnc3c3ccccc23)cc1`?
RBX1-CUL1 inh: 3

What do the screens show for `CCc1ccc(N2NC(=O)/C(=C/c3ccc(-c4ccccc4F)o3)C2=O)cc1`?
RBX1-CUL1 inh: -1

What do the screens show for `COc1ccccc1/C=C/C(=O)c1cc(Cl)ccc1OC(=O)N1CCOCC1`?
RBX1-CUL1 inh: 0

Results for COC(=O)c1ccccc1-c1ccc(/C=C2\C(=O)NN(c3ccc(Br)cc3)C2=O)o1 ?
RBX1-CUL1 inh: 11

What do the screens show for `O=C1NN(c2ccc(Cl)cc2)C(=O)/C1=C/c1ccc(O)cc1O`?
RBX1-CUL1 inh: -4

Results for CCOc1cccc(CNc2ccc(O)cc2)c1OCc1ccc(Cl)cc1Cl ?
RBX1-CUL1 inh: 53*

What do the screens show for `Fc1ccc(-c2nnc3sc(/C=C/c4ccco4)nn23)cc1`?
RBX1-CUL1 inh: 95*

Results for Cc1cc(C(F)(F)F)n2nc(N)c(N=Nc3ccccc3)c2n1 ?
RBX1-CUL1 inh: 0

What do the screens show for `Fc1ccc(Nc2nc(Nc3ccc(F)cc3F)nc(N3CCOCC3)n2)cc1`?
RBX1-CUL1 inh: -4

Results for Cc1ccc(N2NC(=O)/C(=C/c3ccc(-c4ccccc4F)o3)C2=O)cc1C ?
RBX1-CUL1 inh: -2

What do the screens show for `O=c1cc(N2CCN(c3cccc(C(F)(F)F)c3)CC2)c2ccccc2o1`?
RBX1-CUL1 inh: 1

Results for COc1cc(/C=C2\C(=O)NC(=S)N(c3ccccc3F)C2=O)c(Br)cc1O ?
RBX1-CUL1 inh: 11

How did O=C(CCSc1nc2cc(Cl)ccc2o1)N1CCCC1 do in these assays?
RBX1-CUL1 inh: 6

How did O=C1NN(c2ccc(Cl)c(Cl)c2)C(=O)/C1=C/c1cccc(OC(=O)c2cccs2)c1 do in these assays?
RBX1-CUL1 inh: 15

What do the screens show for `CCNC(=O)c1c(-c2c(F)cccc2Cl)noc1C`?
RBX1-CUL1 inh: 13

What do the screens show for `COC(=O)c1nnc2c(-c3ccc(F)cc3)c(C)nn2c1C`?
RBX1-CUL1 inh: -5

How did O=C(CC1NC2CCCCC2NC1=O)Nc1cccc2ccccc12 (stereo not given) do in these assays?
RBX1-CUL1 inh: 4

How did Cc1ccc(/C=C2\C(=O)Nc3ccc(Br)cc32)cc1C do in these assays?
RBX1-CUL1 inh: 1

What do the screens show for `O=c1/c(=C\c2cc3c(cc2[N+](=O)[O-])OCO3)sc2n1C(c1cccs1)C1=C(N=2)c2ccccc2CC1` (stereo not given)?
RBX1-CUL1 inh: -7

How did C=CCN1C(=O)/C(=C/c2ccc(-c3ccc(C(=O)O)cc3)o2)SC1=S do in these assays?
RBX1-CUL1 inh: 5

What do the screens show for `O=C1C(Cl)=CC(=NS(=O)(=O)c2cccs2)c2ccccc21`?
RBX1-CUL1 inh: 41*

What do the screens show for `COC(=O)C1C(=O)C(C=Nc2ccc(Br)cc2)C(=O)CC1(C)C` (stereo not given)?
RBX1-CUL1 inh: -5

How did CC1=NC(=S)C(C#N)=C(C(F)(F)F)C1 do in these assays?
RBX1-CUL1 inh: -1

What do the screens show for `Cc1ccc(N2C(=O)NC(=O)C(C=Nc3ccc(O)c(C(=O)O)c3)C2=O)cc1` (stereo not given)?
RBX1-CUL1 inh: 5

What do the screens show for `O=C(O)c1cccc(-c2ccc(/C=C3\SC(=S)N(c4cccc(F)c4)C3=O)o2)c1`?
RBX1-CUL1 inh: 94*

Results for Cc1ccc(/C=C2\C(=O)NN(c3ccc(I)cc3)C2=O)cc1 ?
RBX1-CUL1 inh: 63*

Results for N#CC1C(=N)Oc2n[nH]c(-c3ccccc3)c2C1c1ccccc1Cl (stereo not given) ?
RBX1-CUL1 inh: 13

What do the screens show for `Oc1ccccc1-c1nc2c3c(-c4ccccc4)c(-c4ccccc4)n(Cc4ccco4)c3ncn2n1`?
RBX1-CUL1 inh: -12

What do the screens show for `O=C(O)c1cccc2c1-c1ccccc1C2=O`?
RBX1-CUL1 inh: -4

What do the screens show for `CCCCNC1CCN(c2ccc(C(=O)NC(C)c3ccccc3)cc2)CC1` (stereo not given)?
RBX1-CUL1 inh: 10

Results for Cc1ccc(N2C(=O)/C(=C/c3ccc(Br)cc3)C(=O)N(c3ccccc3)C2=S)cc1 ?
RBX1-CUL1 inh: -3

What do the screens show for `CCCc1cnc(-c2cccc(-c3ccn(CC(O)CC)n3)c2)nc1` (stereo not given)?
RBX1-CUL1 inh: 2

What do the screens show for `CCOc1cc(/C=C2\SC(=O)N(c3cccc(Cl)c3)C2=O)cc(Cl)c1O`?
RBX1-CUL1 inh: 2

What do the screens show for `O=C1NC(=S)N(c2ccccc2F)C(=O)/C1=C/c1cccn1-c1cccc(C(=O)O)c1`?
RBX1-CUL1 inh: 101*

What do the screens show for `CCOC(=O)C1=C(C)N=c2s/c(=C/c3ccoc3)c(=O)n2C1c1ccc(OC)cc1` (stereo not given)?
RBX1-CUL1 inh: 9

How did COC(=O)c1cn(-c2ccccc2)cc1C(=O)OC do in these assays?
RBX1-CUL1 inh: 7

How did CCOC(=O)Nc1ccc(Br)cc1F do in these assays?
RBX1-CUL1 inh: 3

What do the screens show for `CCOc1c(/C=C2\C(=O)NN(c3ccc(Cl)c(Cl)c3)C2=O)cccc1OC`?
RBX1-CUL1 inh: 13

Results for CC(C)c1ccc(N2C(=O)/C(=C/c3ccc(O)cc3)C(=O)NC2=S)cc1 ?
RBX1-CUL1 inh: 0

Results for O=C1S/C(=C\c2cc(Br)c(O)c(Br)c2)C(=O)N1Cc1ccc(F)cc1 ?
RBX1-CUL1 inh: 31*

How did COc1cc(C(c2c(C)[nH][nH]c2=O)c2c(C)[nH][nH]c2=O)ccc1OC(=O)c1cccc(C)c1 do in these assays?
RBX1-CUL1 inh: 9

What do the screens show for `Cc1ccc(N2C(=O)/C(=C\c3ccc(-c4ccc(Cl)c(C(=O)O)c4)o3)C(=O)NC2=S)cc1`?
RBX1-CUL1 inh: 63*

How did C=CCNC(=S)NNC(=O)c1c(C)nc2cc(C)ccn12 do in these assays?
RBX1-CUL1 inh: 6

Bioassay records (PubChem)
